Bioassay records: PubChem, National Center for Advancing Translational Sciences (NCATS)
12-hLO inh: blocks human 12-lipoxygenase activity; Potency, µM (titrated, usually from 57.1 µM), for inactives: at the highest dose activity change, negative = inhibition, hits mostly inhibitors; 150,000 tested, 0.12% active; purified 12-hLO, xylenol orange hydroperoxide absorbance; P18054; AID 1452; further: potency means the concentration at half of the fitted maximal effect; nearly all actives have a fitted effect of over 55% in size
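Hydroperoxide formation by human 12-lipoxygenase from 40 uM arachidonic acid was followed colorimetrically via ferric-xylenol orange complex, using the 573/405 nm absorbance ratio. Enzyme concentration was 150 nM, with 30 min reaction at room temperature.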
GLA inh pH 4.5: blocks human alpha-galactosidase A at pH 4.5; P06280; AID 1467; 230,000 tested, under 10 active; activity change, negative = inhibition, % at 105 µM; purified enzyme, 4-MU-alpha-Gal fluorescence, pH 4.5;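 further: 0% = full activity with enzyme and -100% = basal without enzyme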
HPGD inh: blocks human HPGD enzyme activity. purified HPGD, NADH fluorescence kinetic, PGE2 substrate. Potency, µM, without a hit: at the highest dose activity change, negative = inhibition, hits mostly inhibitors. 150,000 tested, 4.3% active; active means well fitted inhibition curve with a large enough effect, not every such curve was filed as active; inconclusive means small, poorly fitted or top-dose-only effect, or another doubt; inactive means no such curve, though single readings can be large or run the other way; further: potency means the concentration at half of the fitted maximal effect
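NADH formation kinetics: reaction with 30 uM PGE2 and 1 mM NAD+ (final), 20 nM enzyme, Tris-HCl pH 8 with Tween 20, after 15 min compound preincubation at room temperature. Fluorescence change, last versus first of five reads.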
ALDH1A1 inh: blocks purified human ALDH1A1 activity | Potency, µM (series often up to 75.3 µM), for the others: at the highest dose activity, negative = inhibition, actives largely listed as inhibitors | Purified ALDH1A1, NADH fluorescence, propionaldehyde substrate | AID 1030 | 220,000 tested, 7.3% active | P00352; active means well fitted inhibition curve with a large enough effect, not every such curve was filed as active; inconclusive means small, poorly fitted or top-dose-only effect, or another doubt; inactive means no such curve, though single readings can be large or run the other way;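 further: potency means the concentration at half of the fitted maximal effect; plate controls were no enzyme wells and a reference inhibitor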
Target sequence (P00352 whole entry, looked up): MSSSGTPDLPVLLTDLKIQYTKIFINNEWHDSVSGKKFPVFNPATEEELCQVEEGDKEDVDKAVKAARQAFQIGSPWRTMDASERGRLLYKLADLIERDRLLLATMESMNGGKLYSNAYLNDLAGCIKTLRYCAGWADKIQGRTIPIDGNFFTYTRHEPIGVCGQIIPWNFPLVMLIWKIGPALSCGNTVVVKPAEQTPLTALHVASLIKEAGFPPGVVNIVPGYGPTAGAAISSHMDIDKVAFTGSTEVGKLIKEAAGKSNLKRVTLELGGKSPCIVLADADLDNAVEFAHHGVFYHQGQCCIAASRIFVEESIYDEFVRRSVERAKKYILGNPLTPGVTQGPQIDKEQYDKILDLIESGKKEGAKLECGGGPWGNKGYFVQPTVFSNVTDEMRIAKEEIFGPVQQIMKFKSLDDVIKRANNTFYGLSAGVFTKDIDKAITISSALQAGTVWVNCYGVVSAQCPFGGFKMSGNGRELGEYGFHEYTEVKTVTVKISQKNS
aGal spleen mod: inhibitors or activators of human alpha-galactosidase in spleen homogenate. P06280. human spleen homogenate, 4MU-alpha-Gal fluorescence, 40 min. Potency, µM (top dose mostly 80 µM), inactives show at the highest dose activity change, negative = inhibition, usual class: inhibitors. 240,000 tested, 0.008% active;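 further: potency means the concentration at half of the fitted maximal effect; 0% = enzyme with vehicle and -100% = no enzyme basal signal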
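Spleen homogenate 1 ug + cpd (titration) + 4-MU-alpha-D-galactopyranoside 1 mM; 37C 40 min; 50 mM citrate/phosphate pH 5.0, 0.01% Tween-20; stop pH 10; fluorescence 365/440; AC50 via Hill.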
PNC assembly inh: blocks assembly of the perinucleolar compartment. PC3M PTB-GFP, PNC prevalence imaging, 16 h; active compounds read low. activity change (PNC), negative = inhibition, % at 10 µM. 140,000 tested, 3.1% active. AID 2417;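 active means readout at or below -70, meaning at least 70% loss of cells showing the perinucleolar compartment, a nuclear body marking cancer cells; inconclusive means readout between -30 and a set limit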;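 further: plate controls were DMSO wells for no effect and camptothecin positive control wells for full effect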
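PC3M cells stably expressing PTB-GFP, 750–1000 cells/well, treated 16 h at 37 °C with compound (23 nl of library stock), in duplicate. After paraformaldehyde fixation and Hoechst stain, imaged at 20x; PNC prevalence scored by image analysis.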
The depositor's hits bear a star; ? = inconclusive; nt = not tested or not shown; [ ] = another dose, or the depositor's remark. This is a sample that favours compounds with a hit; in the whole collection about 10% have one here. Unless noted, the call rests on the fitted dose curve; in most records, active means well fitted curve in the direction sought with a large enough effect; inconclusive means small, poorly fitted or top-dose-only effect, or another doubt; inactive means no such curve, though single readings can be large; an effect the other way counts as inactive or inconclusive. Unless noted, on the % scale 0 is the no-effect control and ±100 the full control effect.

SMILES | 12-hLO inh | GLA inh pH 4.5 | HPGD inh | ALDH1A1 inh | aGal spleen mod | PNC assembly inh
CCCNC(=O)c1ccc(C2SCC(=O)N2Cc2ccccc2)cc1 (centres undefined) | 3% | -2 | 3.2µM* | -3% | -2% | ?
CCOC(=O)N/N=C/C=C/c1ccccc1 | 8% | 5 | -16% | -10% | 3% | -13
Cc1noc2ncnc(Sc3ccc(Br)cc3)c12 | nt | 1 | nt | ? | -6% | nt
CC(C)CN(C(=O)COC(=O)c1ccc2c(c1)NC(=O)CS2)C1CCS(=O)(=O)C1 (centres undefined) | -4% | -1 | ? | 40µM* | -3% | ?
COc1cccc(NC(=O)CN2CCN(S(=O)(=O)c3ccc(F)cc3)CC2)c1 | -4% | 5 | 1% | 10% | -6% | -111*
Cc1ccccc1-c1nccc(NCCN2CCOCC2)n1 | nt | nt | nt | 32µM* | -4% | nt
COC(=O)CCC(NC(=O)c1cc(-c2ccc3c(c2)OCCO3)oc1C)C(=O)OC (centres undefined) | -5% | -9 | -20% | 20µM* | -12% | -10
O=C(O)CSc1c2c(nc3cc(C(=O)N4CCOCC4)ccc13)CCCC2 | 0% | 10 | 4µM* | -2% | 6% | 29
CS(=O)(=O)N(CCC#N)Cc1ccc(/C=C2\C(=O)Nc3ccccc32)o1 | nt | -5 | nt | 0% | -4% | nt
C/C(=N\NC(=O)c1cc(-c2ccc(C)s2)[nH]n1)c1ccco1 | 0% | 4 | -20% | ? | -5% | -12
CCOC(=O)CNC(=O)c1cc(C)oc1C | -5% | -7 | -12% | 0.063µM* | -4% | 0
CC1(C)OC(=O)C(=NNc2ccc(C(=O)O)cc2)C(=O)O1 | nt | -10 | nt | nt | -1% | nt
NCCC[C@@H](CC(=O)N[C@@H]1CCCC[C@H]1C(=O)N[C@H](CC(=O)N[C@@H](CCC(=O)O)CC(=O)O)Cc1c[nH]c2ccccc12)NC(=O)C[C@H](CO)NC(=O)[C@@H]1CCCC[C@H]1N | -2% | -4 | -10% | ? | 0% | nt
COC(=O)c1cccc(NC(=S)NCCC2=CCCCC2)c1 | ? | -6 | ? | 28µM* | 3% | 40
COC(=O)/C=C/c1ccc2c(c1)OCO2 | nt | 6 | nt | ? | 6% | nt
CC(CN(C)C)NC(=O)c1ccc(Cc2nc3ccccc3[nH]2)cc1 (centres undefined) | 7% | nt | -1% | 18% | nt | nt
CCOc1cc(/C=N/NC(N)=O)cc(Br)c1OCc1ccccc1F | 1% | 1 | 0% | 9% | 4% | -92*
O=C1N[C@H](Cc2ccccc2)C(=O)N1Cc1cccc2ccccc12 | nt | -3 | -11% | 6% | 4% | nt
COc1ccc(/C=C(/NC(=O)c2ccccc2)C(=O)N/N=C/c2ccc3c(c2)OCO3)cc1OC | 1% | -1 | 32µM* | -2% | 7% | 60
COc1ccccc1CC(=O)N1CCCC(CCC(=O)NCc2ccccc2F)C1 (centres undefined) | nt | -5 | nt | nt | 8% | nt
CCCOC(=S)NC(=O)c1sc2ccccc2c1Cl | -3% | 8 | 20µM* | 5.6µM* | 8% | ?
C=CCn1c(N)cc(=O)nc1SCC(=O)N1CCN(c2ccc(F)cc2)CC1 | -1% | 2 | -7% | 14µM* | 6% | 6
CCOC(=O)c1c(NC(=O)Cn2cnc([N+](=O)[O-])n2)sc(C)c1C | nt | 8 | nt | 32µM* | 5% | nt
COc1ccccc1C(=O)C1CCCN(C(=O)c2snnc2C)C1 (centres undefined) | nt | 2 | nt | -8% | -17% | nt
NS(=O)(=O)c1ccc(NS(=O)(=O)c2ccc(NC(=S)Nc3ccccc3)cc2)cc1 | -3% | 0 | -12% | ? | -4% | -6
CC(C)(C)c1ccc(S(=O)(=O)NCC(=O)N2CCN(C(=O)c3ccco3)CC2)cc1 | -1% | 1 | 4% | 1.6µM* | -3% | 9
COc1ccc(C2/C=C\CN(C(=O)C3CC3)C(Cc3ccccc3)C(=O)N2Cc2ccc(F)cc2)cc1 (centres undefined) | nt | nt | nt | nt | 3% | nt
CC1(C)CC(=O)C(=CN2CCOCC2)C(=O)C1 | nt | -3 | nt | 10µM* | 2% | nt
O=C(O)CN1C(=O)O[C@@H](c2ccccc2)C1=O | -3%[11.4 µM] | nt | -7% | 1%[13.5 µM] | nt | nt
CCN1CCN(CC(=O)Nc2ccc(C)cc2C)C(=O)C1=O | -3% | -5 | -13% | -10% | 9% | -15
